# High-throughput results as filed in PubChem BioAssay.
# Pf growth 96h: Primary qHTS for delayed death inhibitors of the malarial parasite plastid, 96 hour incubation; 320,000 tested, 6.9% active; P. falciparum luciferase reporter growth, 96 h; Potency, µM (highest dose often 28.7 µM), for the others: at the top dose activity change, negative = inhibition, hits mostly inhibitors; AID 504834, 2011; further: potency means the concentration at half of the fitted maximal effect
#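 Delayed-death screen, second-generation endpoint: infected erythrocytes, 2% hematocrit, 0.05% parasitemia final; 96 hours at 37 C, 5% CO2; luciferase detection reagent; luminescence decrease equals reduced growth.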
# Pf growth 48h: Primary qHTS for delayed death inhibitors of the malarial parasite plastid, 48 hour incubation; 310,000 tested, 5.9% active; P. falciparum luciferase growth in erythrocytes, 48 h; Potency, µM (doses to about 28.7 µM), without a hit: at the top dose activity change, negative = inhibition, actives largely listed as inhibitors; AID 504832, 2011; further: potency means the concentration at half of the fitted maximal effect
#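 Here the parasites carry a stable luciferase gene and grow inside erythrocytes in Albumax-based RPMI medium with compound for one erythrocytic cycle. Activity is scored as loss of luminescent signal.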
# HCV inh: qHTS Assay for Inhibitors of Hepatitis C Virus (HCV). AID 651820, 2012. Huh7.5.1 HCVcc-Cre infection, luciferase reporter, 44 h. Potency, µM (top dose mostly 41.8 µM), inactives show at the highest dose activity change, negative = inhibition, actives largely listed as inhibitors. 340,000 tested, 3.4% active; further: potency means the concentration at half of the fitted maximal effect
#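 Cells (1,000/well) were plated 4 h before compound, then infected with HCVcc-Cre virus (~0.5 moi). After 44 h further culture, infection was read as luciferase luminescence following a 15 min substrate incubation at room temperature.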
# HCMV inh: qHTS Assay for inhibitors of the human cytomegalovirus (HCMV); HFF cells, HCMV-luciferase reporter, 72 h; stronger effect = lower value; activity change, negative = inhibition, % at 57.5 µM; 410,000 tested, 4.5% active; in the data active means activity change below about -60%; inconclusive means no clear call, values can overlap the other calls; inactive means above about -39%
#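 Compounds were evaluated in HFFs infected with an HCMV luciferase reporter virus (MOI 1 PFU/cell). Luciferase in lysates collected 72 h post infection served as the replication measure.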
# The depositor's hits bear a star; ? = inconclusive; . = not tested or not shown; [ ] = remark or other dose. A selection: hits, their analogues and other compounds. The true share with any hit is near 13%. Unless noted, the call rests on the fitted dose curve; in most records, active means well fitted inhibition curve with a large enough effect; inconclusive means small, poorly fitted or top-dose-only effect, or another doubt; inactive means no such curve, though single readings can be large or run the other way. On the % scale 0 is the no-effect control and ±100 the full control effect.
SMILES,Pf growth 96h,Pf growth 48h,HCV inh,HCMV inh
CCc1ccccc1NC(=O)c1c(NC(=O)c2ccccc2)sc2c1CCCC2,.,.,.,-9
COC(=O)CSc1nnc(-c2cccc(O)c2)o1,.,.,.,-65*
CCCCOc1cccc(C2c3c(oc4ccccc4c3=O)C(=O)N2c2ccccn2)c1 (stereo not drawn),.,.,.,-14
CC(=Nc1ccccc1)C1=C(O)CCCC1=O,12µM*,2%,1%,-12
Cc1cccc2cc(CN(Cc3ccco3)C(=O)c3cccs3)c(=O)[nH]c12,9.3µM*,10µM*,-2%,-99*
Clc1ccc(C(c2nnnn2C2CCCC2)N2CCN(Cc3ccncc3)CC2)cc1 (stereo not drawn),.,?,-10%,-21
C=C(C)COc1ccc(-c2ncncc2-c2ccc(Cl)cc2)c(O)c1,2.3µM*,5.2µM*,?,?
Cc1ccc(-c2c3c(=O)n(C)c(=O)n(C)c3c3cnc4ccccc4n23)cc1,.,.,.,49
Cc1ccc(Cl)cc1NC(=O)Cn1c(=O)oc2cc(S(=O)(=O)N3CCCCCC3)ccc21,.,.,.,0
Cc1ccc(S(=O)(=O)N2CCCCC2)cc1NC(=O)CNc1ccccc1N1CCCC1=O,?,13µM*,-7%,32
COc1ccc(C(CC(=O)O)NC(=O)c2cc3ccccc3oc2=O)cc1OC (stereo not drawn),.,.,.,18
CCN(CC)S(=O)(=O)c1ccc(Cl)c(NC(=S)NC(=O)C2CCCC2)c1,?,13µM*,4µM*,?
Cc1oc2ccccc2c1CC(=O)NCCCN(C)C,5%,2.1µM*,-13%,-64*
O=S1(=O)CC(O)C(Nc2ccc(Cl)cc2)C1 (stereo not drawn),3.7µM*,10%,1%,?
COc1cccc(N(C(=O)Cn2nnc3ccccc32)C(C(=O)NCc2ccco2)c2cccnc2)c1 (stereo not drawn),.,8.3µM*,?,31
CCOc1ccc(C2NC(=O)c3c(COC)cc(C)nc3N2Cc2ccccc2)cc1OC (stereo not drawn),.,.,.,-40
O=C(Nc1ccccc1)/C(=C\c1cccs1)NC(=O)c1ccccc1,1.5µM*,20%,0%,-21
CC(C)CNC(=S)NC1CC2CCCC(C1)N2Cc1ccco1 (stereo not drawn),12µM*,-17%,12%,-39
COCc1ccc(CN2CCC(C(=O)Nc3cccc(-c4cccc(Cl)c4)c3)CC2)o1,?,13µM*,10µM*,42
CCOCCCNC(=O)Cn1nc(C)n2c(cc3cc(C)ccc32)c1=O,.,.,.,0
O=C(COc1ccccc1Cl)NCC(c1cccs1)N1CCOCC1 (stereo not drawn),1%,?,?,?
CCc1ccc(NC(=O)NCCN2CCN(c3ccc(OC)cc3)CC2)cc1,13µM*,-1%[0.00184 µM],-11%,28
CN(c1ccccc1C(=O)N1CCN(c2ccccc2F)CC1)S(=O)(=O)c1ccccc1,10µM*,-29%,9%,-10
COc1ccc(CCN(C)C(=O)c2cc(-c3ccccc3)nc3ccc(C)cc23)cc1OC,-99%,-28%,?,33
OCC[n+]1ccc(/C=C/c2c[nH]c3ccccc23)cc1,?,0.59µM*,3.5µM*,-99*
SMILES,Pf growth 96h,Pf growth 48h,HCV inh,HCMV inh
Cc1nc(S(=O)(=O)N(C)c2ccccc2)c(C#N)c(C)c1Cl,74%,?,-25%,-97*
COc1ccc(CCNC2CC(=O)N(CCc3ccccc3)C2=O)cc1 (stereo not drawn),.,9%,-2%,0
Cc1ccc(N2C(=O)C(CN(C)C)C2c2ccccc2)cc1 (stereo not drawn),?,?,-5%,-20
CC(C)(C)C(=O)NC1CC(=O)N(c2ccc3c(c2)OCCO3)C1 (stereo not drawn),.,.,.,-19
COc1cccc2c1NC1(c3ccccc3)c3ccccc3-n3nncc3CN1C2=O (stereo not drawn),.,.,.,-4
Cc1cccc(-c2nc3nc(C)cc(NC(C)c4ccccc4)n3n2)c1 (stereo not drawn),.,.,.,-15
COc1ccc(CNC(=O)C2CCN(C(=O)c3csc(Nc4ccc(C)cc4)n3)CC2)cc1,-19%,8.3µM*,11µM*,-7
Cc1ccc(-c2csc3nc4c5ccccc5c(NCCCN(C)C)nn4c(=O)c23)cc1,?,?,3%,-99*
Cc1ccc(NC(=O)Cn2nnnc2-c2ccccc2N)cc1,.,.,.,9
